# Experimental data: PubChem BioAssay (NCI)
# About 79,000 compounds went through this panel and 15% of them were active in at least one assay; those are over-represented in the sample as a whole. A number with no mark means an inactive call. Activity calls are given as the source filed them. Rule as the data show it: active = growth inhibition above about 70%; inactive = the rest.
# What was measured:
# [1] = NCI Yeast Anticancer Drug Screen. Data for the rad50 strain (AID 155);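 also: 0% = growth of vehicle-only cultures of the same strain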; details: S. cerevisiae rad50 strain growth inhibition; at 50.0 µM; stronger effect = higher value
# Summary of the method: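 Compounds were tested on a yeast strain with an engineered DNA damage repair alteration; the reported value is growth inhibition normalised to vehicle treatment.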
# [2] = NCI Yeast Anticancer Drug Screen. Data for the mec2-1 strain (AID 157); details: S. cerevisiae mec2-1 strain, at 50.0 µM, stronger effect = higher value
# Summary of the method: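 Mutant yeast (mec2-1) grown with compound; growth inhibition relative to vehicle control reported.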
# [3] = NCI Yeast Anticancer Drug Screen. Data for the sgs1 mgt1 strain (AID 161);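 also: 0% = growth of cultures given vehicle only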; details: S. cerevisiae sgs1 mgt1 strain, at 50.0 µM, stronger effect = higher value
# Summary of the method: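 Compounds are added to genetically altered yeast, and growth is compared with cultures given vehicle alone to give percent inhibition.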
# [4] = NCI Yeast Anticancer Drug Screen. Data for the cln2 rad14 strain (AID 165);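 also: 0% = growth equal to vehicle treated cultures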; details: S. cerevisiae cln2 rad14 strain, at 50.0 µM, stronger effect = higher value
# Summary of the method: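 Readout is yeast growth inhibition versus vehicle-treated controls, using a strain with cln2 and rad14 alterations exposed to compound.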
# [5] = NCI Yeast Anticancer Drug Screen. Data for the bub3 strain (AID 167); details: S. cerevisiae bub3 mutant strain, at 50.0 µM, stronger effect = higher value
# Summary of the method: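 Growth of a checkpoint-deficient yeast mutant is measured after compound exposure. Values represent inhibition relative to vehicle.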
# [6] = NCI Yeast Anticancer Drug Screen. Data for the mlh1 rad18 strain (AID 175); details: S. cerevisiae mlh1 rad18 strain growth inhibition; at 50.0 µM; stronger effect = higher value
# Summary of the method: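 Genetically defined yeast (DNA repair-deficient) exposed to compounds; growth inhibition determined relative to vehicle.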
Structure (SMILES),growth inhibition [1] [%],growth inhibition [2],growth inhibition [3],growth inhibition [4],growth inhibition [5],growth inhibition [6] [%]
N/C(=N\C(=O)OCCOC(=O)/N=C(/N)c1ccccc1)c1ccccc1,-3.5,-8.5%,-6.05%,-20.5%,-3.1%,-27.1
CC1(C)C2CC3C(C2)C31C,1,3.6%,-10.2%,5.35%,1.3%,-0.75
Cc1ccc(C)c2nc3c(C)ccc(C)c3cc12,22.5,1.4%,13%,-25.9%,-0.45%,14.3
O=C1c2c(-c3ccccc3)ccc(-c3ccccc3)c2C2(O)OC1(O)c1c(-c3ccccc3)ccc(-c3ccccc3)c1C2=O,5.65,4.95%,9.1%,-6.9%,6.4%,-13.9
CCOC(=O)c1cnc(SC)nc1Nc1cccc(Cl)c1Cl,1.15,99% (active),35.9%,98.1% (active),98.8% (active),25.1
O=C(CN1CCCC1)Nc1ccc2c(c1)C1Oc3ccccc3CC1CO2 (stereo unspecified),7.65,4.2%,5.55%,11.6%,-12.7%,30.6
C=CCc1ccc(OC(=O)Nc2ccc(S(=O)(=O)N(C)C)cc2)c(OC)c1,26.6,2%,22.8%,14.6%,6.75%,19.2
CN(CCO)c1nc2c(c(=O)[nH]1)CCC2,-3.55,-21.8%,-43%,-5.25%,-19.4%,-21.8
Cc1ccc(N)c(C(=O)Nc2ccc(Br)cc2)c1,-19.6,-18.6%,-10.1%,-8.85%,-17.6%,-16.6
CCOC(=O)C(=O)Cc1cc(=O)n(C)c2ccccc12,12.5,16.1%,16.4%,1.8%,13.9%,1.5
CCCCn1c2nc(=O)n(C)c(=O)c-2cc2ccccc21,29,16.7%,22.6%,-25.4%,17.8%,34.7
C/C(=N\NC(=S)NC(C)C)c1nc2ncccc2[nH]1,-14.5,-17.6%,-56.6%,-28.8%,17.5%,-25.8
Fc1ccccc1C1CC(c2ccc3ccccc3c2)=Nc2ccccc2S1 (stereo unspecified),30.9,12.1%,18.4%,13.4%,10.4%,34.4
CC(=O)NCc1cccc[n+]1[O-],14.8,-12%,-3.8%,-59.3%,-6.85%,-7.2
CC1(C)CS(=O)(=O)CC(C)(C)C(=O)C1=O,-25.6,-19%,-15%,5.45%,-6%,-3.4
Cc1ccccc1N=C(N)Nc1ccccc1,5.5,-4.85%,-3.9%,-43.3%,-10.6%,-6.7
c1ccc(CCN=C2c3ccccc3-n3cccc32)nc1,33.5,0.95%,-6.75%,-28.1%,10.6%,16.4
CN(C)C(=O)Nc1cccc2c(NC(=O)N(C)C)cccc12,-1.4,4.4%,10.7%,11.9%,-4.45%,-1.55
CSc1c(C)n([O-])c2ccccc2[n+]1=O,23.1,26.1%,8.85%,-20.5%,26.1%,5.4
Clc1ccc(Nc2ncnc3oc(-c4ccccc4)c(-c4ccccc4)c23)cc1,6.7,13%,1.3%,-5.05%,-4.1%,4.65
CC(C)c1ccccc1[S+]1OC(C)(C)c2ccccc21 (stereo unspecified),-4.9,21.9%,6.95%,9.45%,-1.5%,-38.7

Structure (SMILES),growth inhibition [1] [%],growth inhibition [2],growth inhibition [3],growth inhibition [4],growth inhibition [5],growth inhibition [6] [%]
CCC1(CC)SCC(C)(O)NC1=O (stereo unspecified),1.95,-12.5%,-7.15%,-35.4%,-10.6%,-4.75
CSc1nc2ncnc(N(C)C)c2[nH]1,1.1,-11.8%,-8.5%,2.45%,-7.4%,-16.5
C=CCOC(=O)NCC(=O)NC(C)C(N)=O (stereo unspecified),-22.7,-14.2%,-19.1%,2.55%,-5.5%,4.25
C=C(Cl)C(=C)CCC(Cl)C(C)C (stereo unspecified),-6.15,-9.4%,1.6%,20.6%,0.25%,0.55
COC(=O)N/C(C)=N/OCc1ccccc1,1.2,0.6%,4.3%,8.8%,15%,-11.7
[Cu+2].[NH-]C(CC(=O)O)C(=O)O.[NH-]C(CC(=O)O)C(=O)O (stereo unspecified),-35.3,-11.7%,-13.7%,64.4%,-61.3%,-3.45
O=C(COc1ccccc1)OC1CCCC1,17.6,-13.4%,-9.8%,-1.9%,-3.05%,4.55
O=C1O/C(=C(/Cl)c2cccc3ccccc23)c2ccccc21,-40.2,-67.8%,-38.4%,9.55%,-16.9%,-38
O=c1oc2ccccc2cc1S(=O)(=O)c1ccc(Cl)cc1,-0.9,0.85%,3.7%,-58%,-9.75%,-20.4
CCCCCOP(=O)(OCCCCC)C(c1ccccc1)c1ccccc1,1,-44.9%,-4.15%,-33.4%,9.5%,-11.9
O=C(CCCn1ccnc1[N+](=O)[O-])NCCn1cnc([N+](=O)[O-])c1,8.9,29.6%,5.2%,5.75%,-9.4%,61
S=c1[nH]nc(COc2cccc3cccnc23)n1-c1ccccc1,12.5,2.55%,2.05%,25.9%,13.4%,12.4
COc1cc2c(c(OC)c1OC)-c1ccc(S(=O)(=O)Cc3ccccc3)c(=O)cc1C(NC(C)=O)CC2 (stereo unspecified),34.5,16.2%,9.8%,-2.3%,1.25%,21.8
COc1ccc(C(=O)/C=C/c2cccc3ccccc23)cc1,15.4,25.7%,30.9%,-3.85%,33%,16.6
Cc1ccc(SCC(CF)OC(C)n2cnc3c(Cl)nc(N)nc32)cc1 (stereo unspecified),14.3,1.05%,30.6%,39.6%,41.7%,-36.7
CC(C)(C)C(N)=O,2.4,-1.25%,4.35%,-3.9%,-7.25%,-1.25
CCCCCP(=O)(CCC(C)C)CC(C)C (stereo unspecified),8.95,7.3%,20.7%,28.9%,-10.6%,-6.6
COC(=O)C(Br)(C(=O)OC)C(c1ccccc1)c1ccccc1,38.1,41.3%,72.3% (active),26.2%,41.8%,37.3
CC(=O)OCC1OC(Nc2[nH]c(=O)[nH]c(=O)c2N=O)C(OC(C)=O)C(OC(C)=O)C1OC(C)=O (stereo unspecified),5.75,3.75%,0.95%,-1.5%,-1.7%,-10.3
NSC(=S)NCc1ccco1,1,-2.95%,7.75%,-52.1%,15.8%,13.7
